Measured values published in the supplement of paper PMC6555819.

system: RARg:RXRa (NR concentration 270 nM, RXRa partner concentration 90 nM); assay: PBM binding z-score (relative to random genomic background probes); higher = stronger binding; sequences stand for … in GC…GCGATTGACAGCGTAGAATGAAGG
Summary of the method: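 Probes were double-stranded and carried 34-nt variable regions with direct-repeat seeds, single-nucleotide variants, half-site ablations and random human genomic background sequences, printed on custom Agilent 4×180K protein-binding microarrays. Arrays were incubated 1 h with ligand-free nuclear receptor dimers in PBS pH 7.4, 2% milk, 0.02% Triton X-100, 1 mM DTT, 0.2 mg/mL BSA and 0.4 mg/ml salmon testes DNA. Antibodies against each partner (one per run) detected binding, and scanned fluorescence was regression-normalized. Binding z-scores use the random background probes as reference.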

Sequence	PBM binding z-score
TCTCGGAGGACACAAAGGTCAGAGCTTTCCAGAG	4.8
CGTTCAAGGTCAAAGGTCAGTGAAGAGATGACGG	8.78
CCAGACAGGTGAGAAGGTAACTCAGCCTCGATTA	0.555
TAGCCTAGGTCATACAGGGGCCAGTATAGAAAGC	5.98
CCTACTGGGCCATTCAGAGGTCAATGATCATATG	4.55
CCTACTGGGCCGTTCAGAGGTCATTGATCATATG	3.7
ATATGTAGGTTATCTGGGGTCATTCAGACTAGGC	4.51
GATACAGGGTCAGCTACAGGCCAGAGTATGGAAA	5.37
CAAACTAGGTCAAGAGGTCAAAGTTCGCTTCCCG	8.33
ATCGAAAGGTCCAAGGTGAGTATACCCACCCGAA	0.919
ATATGTAGGATAGCTGGGGTCATTCAGACTAGGC	3.3
TCGTGTAGGTTACGGGGGCATTCAGGGATGAAGA	4.09
CGAACTACGTCATCCAGGACAGTGAATACATTGA	0.374
CGTCAAAGATCAAGGTAACGTAACAGAAAGCAGC	0.224
CGAACTAGGTCAAGGACAGTAAATCTCCGCACGC	4.01
AATACAGGGTCACGAGGCCAGAGTAGGTACGAAT	6.44
TCTAGTTGGTCACGGAGGACACACACGACGGGTA	1.55
CGTCCAAGGTCAGCGGGTCAGTGAAAGCGACGTG	6.32
ACGCGGAGGACAAAGGTCAGAGCTACGCCAGTGA	6.23
CCTTACGGGTCACGTGGTTATAGCACGACGAGCG	5.5

Sequence	PBM binding z-score
GGAACGAGGTCATTCGAGTTGATAGCATGGCGAT	6.09
TCTGCTAGGTCATCGATGGTCAGCTAATCTGCTA	3.79
ACTTAAGGGTCAACGAGGTTATAGCACGCGTATA	6.9
AATACAGGGTCATCGTACGCCAGAGTACGCACAG	5.65
ATCGAAAGGTCGACCAGGTGAGTATACACCGTTT	4.38
TTACCAAGGTGAACGGTCGTTGATGCACGCCTTG	0.796
CCTACTGGGCCAAAAAGGTCATTGATGCCGATAA	4.72
AGTCAAAGTTCAGGACGAGGTAACGTTAAGCACG	4.79
CGAACTAGGTCATTGACAGGACAATGAATAGTAA	4.78
TTACCAAGGTGAAAGGTCGTTGCTGCACGCCTTG	4.15
GCTAGTTGGTCAGTAAAATGTCACACACCGGTCG	0.584
TAGCCTAGGTCATGCGGGCCAATATAGTGTCGGC	3.98
CGTCCAAGGTCGAAGGTCAGTGAAGAGATGACGG	4.83
TCTAGTTGGTCACGGAGGGCACACACGACGGGTA	2.15
CCTGCTAGGTCATGGTCAGCGAATCTACAGTATG	4.05
CCTTACGGGTCACTGACAGGTTATAGCGTTTGGA	5.75
ACTTACGGGTCTACGAGGTTATAGCACGCGTATA	0.863
ACTCGGATGACAAAGGTCAGAGCTACGCCAGTGA	4.9
CCTACTGGGCCACGAAAGGCCATTGATTCAGTGA	0.332
ATCGAAAGGTCGACGAGGTGAGTAAACACCGTTT	4.4
